Experiments:
Assay in all cases: MAPPIT interaction score (arbitrary units); higher = stronger binary interaction signal, active = hit call of the paper;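 active = MAPPIT score above the 99th percentile of random reference set scores in the same batch; inactive = at or below it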
hid = details: pair source set: RRS
laza = details: MAPPIT configuration: N-N; pair source set: screen_2
l(3)neo38 = details: MAPPIT configuration: N-N; pair source set: Lit-BS-16
lola = details: pair source set: RRS
gus = details: MAPPIT configuration: N-N; pair source set: Finley_Y2H
ihog = details: pair source set: Lit-BM-16
isoQC = details: MAPPIT configuration: N-N; pair source set: DPIM
ix = details: pair source set: Lit-BM-16
jvl = details: pair source set: RRS
kappaB-Ras = details: MAPPIT configuration: N-N; pair source set: DPIM
htl = details: MAPPIT configuration: N-N; pair source set: RRS
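Further: HEK293T cells with Epo stimulation, STAT-responsive firefly luciferase reporter, fold induction versus unstimulated cells divided by the larger fold induction of two negative controls lacking either bait or prey.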

B1: sesB (protein)
chain: MGNISASITSQSKMGKDFDAVGFVKDFAAGGISAAVSKTAVAPIERVKLLLQVQHISKQISPDKQYKGMVDCFIRIPKEQGFSSFWRGNLANVIRYFPTQALNFAFKDKYKQVFLGGVDKNTQFWRYFAGNLASGGAAGATSLCFVYPLDFARTRLAADTGKGGQREFTGLGNCLTKIFKSDGIVGLYRGFGVSVQGIIIYRAAYFGFYDTARGMLPDPKNTPIYISWAIAQVVTTVAGIVSYPFDTVRRRMMMQSGRKATEVIYKNTLHCWATIAKQEGTGAFFKGAFSNILRGTGGAFVLVLYDEIKKVL
Q: Which results are given for B1?
A: MAPPIT interaction score (hid; MAPPIT configuration: N-C): 0.0222 (inactive); MAPPIT interaction score (hid; MAPPIT configuration: N-N): -0.106 (inactive)

B2: Es2 (protein)
chain: MSATTRTPATPGTPGTPGSLAMEVARVQNSALAEFKKPTAMVRHKNKPKILTEEKYIEEMSKIIQRDFFPDLERLRAQNDYLDAESRRDFVQMAEIRERYSLGRISGTGRSTSRRNNAMSPATFETPVSQAKCSNTPLPNSRATDTPFSTDGSEKSDAEGRDTTAKLSLDAFLQKYTSEDNQSFQEIIETAEAKLRQKYAVLYNHEKLSAEQLQRALMLPSIETQFEEPDPLRKIETWNYTNMNSIMYVPDGVEYTEEERVQLAERKQSIQHNATRLPDEAKHREMDTKKLNDEVPQNGAGGATATPKVRGFDLLRSPSPRPGEAFSPIMTWGEIDGTPFRLDGGDTPLRPTQGPSFRINENSRRENIAIALAERVSERMRNQKQMALDTARRNIGSPLIRTNMERLASMSPAAQLLATGKLGIRGTPRLRHTPSPMSGRKRKVTPGVVRSTNTPILGEPKPKQQAKISTPAKNVTIDTGSTLTDDLLKIPTKRRTAADFF
Q: B2 was tested. Which MAPPIT interaction score (laza) did it give?
A: The MAPPIT interaction score was 0.373 (inactive).

B3: Pdk1 (protein)
chain: MKCKSWSNKINNYVVRKIKSIKINGTQQQLQLPGSGASGIAAAAVITVASDCGENCSSNGTEHQQHFNIATTTATSATEATMPAMAKEKASATVSLGESNFRDINLKDLAVVVEAASRLHHQQNVCGCGAVSSTENNNNSRYGSSKYLTNGHTSPLAAAVASNSSSVATTPHCRMLHNCSLQQYQNDIRQQTEILDMLRQQHQQGYQSQQQQQQPQQQQEQQQQQEQSQQQQQLQNPAPRRSPNDFIFGRYIGEGSYSIVYLAVDIHSRREYAIKVCEKRLILRERKQDYIKREREVMHQMTNVPGFVNLSCTFQDQRSLYFVMTYARKGDMLPYINRVGSFDVACTRHYAAELLLACEHMHRRNVVHRDLKPENILLDEDMHTLIADFGSAKVMTAHERALATEHCSEQRRSNSDEDDEDSDRLENEDEDFYDRDSEELDDGDDEQQQEEMDSPRHRQRRYNRHRKASFVGTAQYVSPEVLQNGPITPAADLWALGCIVYQMIAGLPPFRGSNDYVIFKEILDCAVDFPQGFDKDAEDLVRKLLRVDPRDRLGAQDEFGYYESIRAHPFFAGIDWQTLRQQTPPPIYPYLPGVSQDEDFRSSYTVPGDLEPGLDERQISRLLSAELGVGSSVAMPVKRSTAKNSFDLNDAEKLQRLEQQKTDKWHVFADGEVILKKGFVNKRKGLFARKRMLLLTTGPRLIYIDPVQMIKKGEIPWSPDLRAEYKNFKIFFVHTPNRTYYLDDPEGYAIHWSEAIENMRKLAYGDPSSTSAVSCSSGSSNSLAVISNSSAASSSNSPTVKRSSPVNAPQASTASDNRTLGSTRTGTSPSKKTASK
Q: How did the MAPPIT interaction score (l(3)neo38) turn out when B3 was run?
A: Its MAPPIT interaction score is 1.81 (inactive).

B4: CG3262 (protein)
chain: MERLLINTIWRSYATKLTGSQVKLMARGLPKKQPIIGVQDIIVVASGKGGVGKSTVAVNFACSLAKLGKRVGLLDGDIFGPTIPLLMNVHGEPVVNDKNLMIPPQNYNVKCLSMGMLTPVETSVIWRGPLVMSAIQRLLKGTDWGLLDVLVIDTPPGTGDVHLSLSQHAPITGVILVTTPHTAAVQVTLKGASMYEKLNVPIFGVVENMKYTICQNCNQRLEFFKDSRISSLPRKLISLPLDSRIADSNESGVPVVIKYPDSKYSYLFTQLAEEITQILNEQRCNQNQNNSAH
Q: What does the source list for B4?
A: MAPPIT interaction score (lola; MAPPIT configuration: N-C): 0.425 (inactive); MAPPIT interaction score (lola; MAPPIT configuration: N-N): 0.0633 (inactive)

B5: Sirt2 (protein)
chain: MDKVRRFFANTLHLGGSSDAKEEVKVEKVIPDLSFDGFAEHWRVHGFRKIVTMVGAGISTSAGIPDFRSPGSGLYSNLKKYELPHPTAIFDLDYFEKNPAPFFALAKELYPGSFIPTPAHYFIRLLNDKGLLQRHYTQNIDTLDRLTGLPEDKIIEAHGSFHTNHCIKCRKEYDMDWMKAEIFADRLPKCQKCQGVVKPDIVFFGENLPKRFYSSPEEDFQDCDLLIIMGTSLEVQPFASLVWRPGPRCIRLLINRDAVGQASCVLFMDPNTRSLLFDKPNNTRDVAFLGDCDAGVMALAKALGWDQELQQLITSERKKLSGSQNSEELQQGKEKPQSDPDKMTSGDRDKKDASL
Q: How did the MAPPIT interaction score (gus) turn out when B5 was run?
A: The MAPPIT interaction score was -0.0617 (inactive).

B6: ihog (protein)
chain: MTLLTSSLLLFSLLTSRLEAIPVLEKSPAHPAHSAHPAHPAHPAHPAHPSPGVRILRAPESLVAPLGDEVVLECETSLQPERFEWSHRSSRSPGAGFKYLKTGTAKANVSQEAAISRLRVLVRPDTLGEYRCVGWFGPLVVTSTIARLELASTSLVDAQESESPLQWRVSAGNSVLWSCGQQVQSNPSASWSYYRNGVEIKPEFIGTNGNLFLSNVSSESSGSYSCQATNPASGERIQLPGSLQLQVTPEQRSESKSPHLLRGQPSSQEITIREGSSLLLLCPGVGSPPPTVVWSSPDVVGAVKNKRSKVFGHALEISNTRVNDAGTYICFQDNGVRPALEHYIKVHVEQPPQIVRPPWADLTNEGDRLKLECKATGVPTPEIYWLLNGHSSIDDSEAELSNNFLILHSVLKRHAGYVQCFARNRLGEHSAGTLLQVNPKQIQEPRESGGTHRPKPNQGSRQKQMYPPTPPNVTRLSDESVMLRWMVPRNDGLPIVIFKVQYRMVGKRKNWQTTNDNIPYGKPKWNSELGKSFTASVTDLKPQHTYRFRILAVYSNNDNKESNTSAKFYLQPGAALDPMPVPELLEIEEYSETAVVLHWSLASDADEHLITGYYAYYRPSSSAGEYFKATIEGAHARSFKIAPLETATMYEFKLQSFSAASASEFSALKQGRTQRPKTSTTEEPTLQMGDRDTTTPSHNETFNMSPMLTGTIGGGAVLILLLISTCFCVCRRRNSRSRGNNPNKPRMAELRDDFVPLGNCSPTKQRQRTRHIHITLNPLAQQQQQALEEKNDTDQDAPYYQRPSSYDYDPTLRRMSSSSLRRSQRTLERAGGSNGSNNGNNNNLNQSAEAGSIENPGKPGRVLMKRPRLSSRSENLSSGSLNSVGV
Q: What does the source list for B6?
A: MAPPIT interaction score (ihog; MAPPIT configuration: N-C): -0.576 (inactive); MAPPIT interaction score (ihog; MAPPIT configuration: N-N): -0.268 (inactive)

B7: fd59A (protein)
chain: MHTSTDPMHTLHDSVSLSPPLIKSSRGGSSIGNGIGCSASSRTAAADAMSMGCDDSDIEPSSMGGSGAAGGNGDGSGSSGGPLVKPPYSYIALITMAILQSPHKKLTLSGICDFIMSRFPYYKDKFPAWQNSIRHNLSLNDCFIKVPREPGNPGKGNFWTLDPLAEDMFDNGSFLRRRKRYKRAPTMQRFSFPAVFGTLSPFWIRKPVPLVPVHFNVPNFNGSREFDVVHNPADVFDSALRADKKFNFFANAEASFYQGSQSGDKFDRLPFMNRGRGADVLDALPHSSGSGGGVGGGSESSRGSKYKSPYAFDVATVASAAGIPGHRDYAERLSAGGGYMDLNVYNDDADTEADAEAEGDDDSCEDKIDVESGNEQEDSHISDSVDSACTNRLDAPPEALIFEASAEASDSSPRRRFDSEPLVLRTSKQSSAKDFRIETLIGHHLHRGGSQEETSD
Q: Which MAPPIT interaction score (isoQC) does the source give for B7 here?
A: The MAPPIT interaction score was 0.602 (inactive).

B8: MED8 (protein)
chain: MQRDEKLFELTLDTVLQRLNDLKLAVLSMIQKLELEYETINWPTFLDNFAIISSHLTGLTKILAKEQCPPLRNRTVLPLLVSMDRDDTLINITEGRVPVFSHDIVPDYLRTRPDPITEQKMLQNEQKAANLTNDAAMKQVTQYNKVVSHVLDMVSKAREEWEIESSSRTGIQQTSSMADTQLLVAAVGMGKGLKLTNYGPGPGMMVPPSIRAPSPMGGPAMSPGNVQQQLGKAPSAVKTNIKSANQVHPFSR
Q: With B8 as the binder, how does the MAPPIT interaction score (ix; MAPPIT configuration: N-C) read?
A: The MAPPIT interaction score was 3.01 (inactive).

Q: What about the MAPPIT interaction score (ix; MAPPIT configuration: N-N) of the same binder?
A: Its MAPPIT interaction score is 2.19 (inactive).

B9: TH1 (protein)
chain: MEVEYDDSGWQGRAKGQTNPEETLEDNPQKTIQECLEKFLTPDYIMEPGIFTQLKRYFQSGGSPEEVISMLSENYKAVAQMANLLAEWLILAGVKVTEVQAMVENHLKEMILKSFDPKKADTIFTEEGETPDWLTEMIDHYTWRSLIYRLAEEYPDCLMLNFTIKLISDAGFQSEITSISTAAQQIEVFSRVLKTSIVKFLNNPDDVHGAIQECARMVCHGQHTYVYSQVLIQVLSQEQKGGFNMKRLSQEIIKYALQNNQNVTPITMALNGSAVYPQACQALTSMLTRNTLNPADITVLFRNYSGSDPPPIDLIRNPQFLELLVDALFRSGVKINPEHKPKYMFLLAYASAVIDQPAKKRPMTERMLNKEELKSTIQAIEKAHTICNVDQGSTELIAELQTLYNCIKYPVVGVGVIRWIENVVMEPSYFKLSTDSCPTHLAVLDEVAAVHPTLQQQILFLLIRLFESKQDELEILVQLEMKKMILDRMVNLLTRGCVVPVLRYIKQCCAIEDTDISLIRYFVTEVLETITHPYSPEFVQLFLPMVENEEITGTMRGEGDNDPVSEFIVHCKAHYTTV
Q: What does the source list for B9?
A: MAPPIT interaction score (jvl; MAPPIT configuration: N-C): 0.00492 (inactive); MAPPIT interaction score (jvl; MAPPIT configuration: N-N): -0.0162 (inactive)

B10: Cp1 (protein)
chain: MNHLGVFETRFRPRTRHKSQRAQLIPEQITMRTAVLLPLLALLAVAQAVSFADVVMEEWHTFKLEHRKNYQDETEERFRLKIFNENKHKIAKHNQRFAEGKVSFKLAVNKYADLLHHEFRQLMNGFNYTLHKQLRAADESFKGVTFISPAHVTLPKSVDWRTKGAVTAVKDQGHCGSCWAFSSTGALEGQHFRKSGVLVSLSEQNLVDCSTKYGNNGCNGGLMDNAFRYIKDNGGIDTEKSYPYEAIDDSCHFNKGTVGATDRGFTDIPQGDEKKMAEAVATVGPVSVAIDASHESFQFYSEGVYNEPQCDAQNLDHGVLVVGFGTDESGEDYWLVKNSWGTTWGDKGFIKMLRNKENQCGIASASSYPLV
Q: For B10, which MAPPIT interaction score (kappaB-Ras) is on record?
A: The MAPPIT interaction score was 0.259 (inactive).

B11: Uba5 (protein)
chain: MSHAIDELQAIIADLKTELETEPKSSGGVASNSRLARDRIDRMSAEVVDSNPYSRLMALQRMNIVKDYERIRYKAVAIVGVGGVGSVTADMLTRCGIGKLILFDYDKVELANMNRLFFTPDQAGLSKVAAAAATLSFINPDVEIETHNYNITTVENFDRFLDTISQGGRIAGQPVDLVLSCVDNFEARMAINAACNERNLNWFESGVSENAVSGHIQFIRPGDTACFACAPPLVVAENIDEKTLKREGVCAASLPTTMGITAGFLVQNALKYLLNFGEVSDYLGYNALSDFFPKMTLKPNPQCDDRNCLVRQKEFQARPKPVLIEEKAVSEEPLHATNEWGIELVAEDAPESNTTPAETPVMGEGLRLAYEAPEKSSETSEETVSAATADETSLEDLMAQMKSM
Q: Which MAPPIT interaction score (htl) does the source give for B11 here?
A: The MAPPIT interaction score was 0.0658 (inactive).
